# Laboratory results: PubChem BioAssay (NCATS)
# Results filed as inconclusive are left out. Entries that show only a call come without a potency. The source made the active and inactive calls. The call rests on the fitted dose curve; in most records, active means well fitted cell-killing curve with a large enough effect; inconclusive means small, poorly fitted or top-dose-only effect, or effect the other way; inactive means no such curve, though single readings can be large or run the other way.
# Assay: Quantitative High-Throughput drug screen in 47 multiple myeloma cell lines against the NCATS MIPE library collection: PCM6_Riken cell viability assay (AID 1919870); further: nearly all actives have a fitted effect of over 30% in size
# Conditions: CellTiter-Glo ATP, 48 h; series mostly up to 45.8 µM
# Text: PI: Beverly A. Mock Ph.D.
# Laboratory of Cancer Biology and Genetics,
# Center for Cancer Research, National Cancer Institute,
# National Institute of Health, Bethesda, Maryland
# Drug resistance and disease progression are common in multiple myeloma (MM) patients, underscoring the need for new therapeutic combinations. […] We hypothesized that effective combinations would reduce MYC expression and enhance p16 activity. […] These preclinical data identify potentially useful drug combinations for evaluation in drug-resistant MM and reveal potential mechanisms of combined drug sensitivity.
# Described herein is the primary MIPE qHTS used to cherrypick compounds. Validated compounds were then further tested for potential synergistic activiy.
# [1] Peat TJ, Gaikwad SM, Dubois W, Gyabaah-Kessie N, Zhang S, Gorjifard S, Phyo Z, Andres M, Hughitt VK, Simpson RM, Miller MA, Girvin AT, Taylor A, Williams D, D'Antonio N, Zhang Y, Rajagopalan A, Flietner E, Wilson K, Zhang X, Shinn P, Klumpp-Thomas C, McKnight C, Itkin Z, Chen L, Kazandijian D, Zhang J, Michalowski AM, Simmons JK, Keats J, Thomas CJ, Mock BA. Drug combinations identified by high-throughput screening promote cell cycle transition and upregulate Smad pathways in myeloma. Cancer Lett. 2023 Aug 1;568:216284. doi: 10.1016/j.canlet.2023.216284. Epub 2023 Jun 24. PMID: 37356470; PMCID: PMC10408729.
# SEQUENCE No. (e.g., 1, 2, 3, etc.); […] (e.g., Cells, Incubation, Reagent, etc.); VALUE and DESCRIPTION.
# 1; Cells; 5 uL; white, solid bottom 1536-well Greiner assay plate.
# 2; Compounds; 23 nL; Kalypsis pin tool (Wako USA) equipped with a 1536-well pin head to transfer to the assay plates.
# 3; Incubation; 48 hours; 37C incubation.
# 4; Reagent;5uL; CellTiter Glo (Promega).
# 5; Detector; 425V; Luminescence; Viewlux PerkinElmer.
# NOTES (numbers refer to Sequence numbers above)
# 1. The cell-based screening methods employed in this study were like those previously published. Briefly, the corresponding myeloma cell lines were screened in 1,536-well plates with 500 cells, 5-uL per well for inhibition of cell viability (assessed by measuring ATP levels with CellTiterGlo).
# 2. NCATS MIPE 4.0 library of approved and investigational drugs were added using the Kalypsis pin tool. Wells treated with DMSO only for 100% viability and media only for 0% viability were used as controls.
# 3. The assay plates were covered and incubated for 48 hours in a 37C, 5% CO2 incubator with controlled humidity.
# 4. After 48 hours, CellTilter-GloTM luminescent substrate mix (Promega) reagent was added to the assay plate and plates we incubated for 5 min at room temperature.
# 5. Signal was measured as median relative luminescence units on a ViewLux (PerkinElmer) multiplate reader.
# [1] Heske CM, Davis MI, Baumgart JT, Wilson K, Gormally MV, Chen L, Zhang X, Ceribelli M, Duveau DY, Guha R, Ferrer M, Arnaldez FI, Ji J, Tran HL, Zhang Y, Mendoza A, Helman LJ, Thomas CJ. Matrix Screen Identifies Synergistic Combination of PARP Inhibitors and Nicotinamide Phosphoribosyltransferase (NAMPT) Inhibitors in Ewing Sarcoma. Clin Cancer Res. 2017 Dec 1;23(23):7301-7311. doi: 10.1158/1078-0432.CCR-17-1121. Epub 2017 Sep 12. PMID: 28899971; PMCID: PMC6636827.
# Potency means the concentration at half of the fitted maximal effect.
row,Compound,Potency
1,CC1Cc2ccccc2N1NC(=O)c1ccc(Cl)c(S(N)(=O)=O)c1 (stereo not given),inactive
2,Nc1nc(N)c(N=O)c(OCC2CCCCC2)n1,5.26 µM (active)
3,O=C(c1ccccc1)c1ccc2n1CCC2C(=O)O (stereo not given),10.5 µM (active)
4,Oc1ccc(OCc2ccccc2)cc1,inactive
5,Nc1cccc2c1CN(C1CCC(=O)NC1=O)C2=O (stereo not given),inactive
6,Clc1ccc(C(Cn2ccnc2)OCc2ccc(Sc3ccccc3)cc2)c(Cl)c1 (stereo not given),18.7 µM (active)
7,NC(=O)Cc1cccc(C(=O)c2ccccc2)c1N,inactive
8,CCN(CCO)CCCC(C)Nc1ccnc2cc(Cl)ccc12 (stereo not given),inactive
9,C[C@@H](N)C1CCC(C(=O)Nc2ccncc2)CC1 (stereo not given in full),14.8 µM (active)
10,Cc1c(C(=O)NN2CCCCC2)nn(-c2ccc(Cl)cc2Cl)c1-c1ccc(Cl)cc1,26.4 µM (active)
11,O=C(NCCO[N+](=O)[O-])c1cccnc1,inactive
12,O=C(O)c1cc(=O)c2c(OCC(O)COc3cccc4oc(C(=O)O)cc(=O)c34)cccc2o1,inactive
13,COc1cc(Nc2c(C#N)cnc3cc(OCCCN4CCN(C)CC4)c(OC)cc23)c(Cl)cc1Cl,1.87 µM (active)
14,CC(=O)O[C@H]1C(=O)[C@@]2(C)C([C@H](OC(=O)c3ccccc3)[C@]3(O)C[C@H](OC(=O)[C@H](O)[C@@H](NC(=O)c4ccccc4)c4ccccc4)C(C)=C1C3(C)C)[C@]1(OC(C)=O)CO[C@@H]1C[C@@H]2O (stereo not given in full),inactive
15,CNC[C@H](O)c1ccc(O)c(O)c1,inactive
16,CCCCC(CC)COC(=O)C(C#N)=C(c1ccccc1)c1ccccc1 (stereo not given),inactive
17,c1ccc2[nH]c(-c3cscn3)nc2c1,inactive
18,CN(C)c1ccc2nc3ccc(=[N+](C)C)cc-3sc2c1,1.05 µM (active)
19,CC1(C)C(=O)N(CCN2CCC(C(=O)c3ccc(F)cc3)CC2)c2ccccc21,inactive
20,CCN(CC)C(=S)SSC(=S)N(CC)CC,0.001 µM (active)

row,Compound,Potency
1,O=c1ccc2ccc(O)c(O)c2o1,13.2 µM (active)
2,C[C@@H](c1ncncc1F)[C@](O)(Cn1cncn1)c1ccc(F)cc1F,1.66 µM (active)
3,CN(C)[C@@H](CCOc1cccc2ccccc12)c1ccccc1,18.7 µM (active)
4,NC(=NCc1ccccc1)NC(=O)c1nc(Cl)c(N)nc1N,4.69 µM (active)
5,CCC1=C(C)CN(C(=O)NCCc2ccc(S(=O)(=O)NC(=O)NC3CCC(C)CC3)cc2)C1=O (stereo not given),inactive
6,Oc1ccc(-c2nc(-c3ccc(F)cc3)c(-c3ccncc3)[nH]2)cc1,20.9 µM (active)
7,O=P(O)(O)C(O)(Cn1ccnc1)P(=O)(O)O,inactive
8,Cc1cc(Cl)ccc1OCCCC(=O)NO,2.35 µM (active)
9,C[C@H](Cc1ccc(O)c(O)c1)[C@@H](C)Cc1ccc(O)c(O)c1,18.7 µM (active)
10,C=C(c1ccc(C(=O)O)cc1)c1cc2c(cc1C)C(C)(C)CCC2(C)C,inactive
11,O=C(O)c1cccnc1Nc1cccc(C(F)(F)F)c1,inactive
12,CC(S)C(=O)NCC(=O)O (stereo not given),inactive
13,Cc1cccc(C#Cc2ccccc2)n1,inactive
14,COC(=O)C1=C(C)NC(C)=C(C(=O)OC(C)C)C1c1cccc2nonc12 (stereo not given),26.4 µM (active)
15,Cc1ccc(Nc2nccc(N(C)c3ccc4c(C)n(C)nc4c3)n2)cc1S(N)(=O)=O,4.69 µM (active)
16,CCN(CC)CCOc1ccc(Nc2ncc3cc(-c4c(Cl)cccc4Cl)c(=O)n(C)c3n2)cc1,0.935 µM (active)
17,CCCc1cc(=O)[nH]c(=S)[nH]1,inactive
18,CCOC(=O)C1=C[C@@H](OC(CC)CC)[C@H](NC(C)=O)[C@@H](N)C1,inactive
19,COc1c2occc2cc2ccc(=O)oc12,inactive
20,CCCCCCCCOc1ccccc1C(=O)Nc1ccc(C(=O)OCC[N+](C)(CC)CC)cc1,16.6 µM (active)
